Hits are enriched below; roughly 3.5% of the tested compounds scored in any of these assays.
TEAD-YAP block – TEAD-YAP interaction inhibition. actives 1.4% (n = 640,000). HEK-TIYL cells, TEAD-Gal4/YAP UAS-luciferase luminescence. inhibition, % at 9.12 µM; in the data active = inhibition above about 32%;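 note: 0% = median of test compound wells and 100% = reference inhibitor wells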
FBW7 act – activators of human E3 ligase FBW7; Q969H0; AlphaScreen FBW7–phospho-cyclin E peptide binding, activator screen; normalized activity (activation), % at 26.1 µM; actives 0.13% (n = 650,000); AID 1259310; in the data active = normalized activity above about 1.9%;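 note: purified mutant Fbw7 with reduced substrate affinity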
MITF inh – human MITF inhibition, primary screen; O75030; AlphaScreen MITF homodimerization, bead proximity signal; inhibition, % at 2.6 µM; actives 0.91% (n = 650,000); in the data active = inhibition above about 50%;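 note: 0% = vehicle wells with protein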
Target sequence (O75030 whole entry, looked up): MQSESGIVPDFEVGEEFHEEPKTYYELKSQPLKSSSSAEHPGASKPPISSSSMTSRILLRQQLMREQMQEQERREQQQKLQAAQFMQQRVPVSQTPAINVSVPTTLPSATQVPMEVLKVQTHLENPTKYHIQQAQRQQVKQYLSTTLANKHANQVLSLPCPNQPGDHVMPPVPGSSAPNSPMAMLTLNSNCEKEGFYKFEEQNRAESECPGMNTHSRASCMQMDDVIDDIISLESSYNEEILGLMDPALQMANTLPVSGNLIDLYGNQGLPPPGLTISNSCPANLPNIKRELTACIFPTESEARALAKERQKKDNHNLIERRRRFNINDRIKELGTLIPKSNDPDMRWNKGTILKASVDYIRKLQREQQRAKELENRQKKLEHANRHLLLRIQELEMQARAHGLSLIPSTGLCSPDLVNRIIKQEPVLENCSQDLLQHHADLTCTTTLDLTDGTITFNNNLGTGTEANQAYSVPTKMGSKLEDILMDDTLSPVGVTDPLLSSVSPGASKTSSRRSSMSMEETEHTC
GPR151 ag – human GPR151 activation; PathHunter beta-arrestin GPR151 cells, luminescence; activation, % at 11.2 µM; actives 1% (n = 650,000); in the data active = activation above about 4.9%;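 note: 0% = median of compound wells and 100% = cells with positive control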
GPR151 confirm – confirmation of human GPR151 activators. shares compounds with GPR151 ag. GPR151 PathHunter beta-arrestin cells, luminescence, 90 min; % of EA-reagent control over plate median. activation, % at 11.2 µM. 6,700 tested, under 10 active. AID 1508609;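 active = mean percent activation across replicates above the confirmation screen cutoff of 4.91%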
GPR119 counter – activates human GPR119 in a GPR151 counter-screen; shares compounds with GPR151 ag; GPR119 PathHunter beta-arrestin cells, luminescence, 90 min; 0 = compound-well median, 100 = enzyme-acceptor control; activation, % at 11.2 µM; actives 0.3% (n = 6,700); AID 1508611;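 active = mean percent activation in the counterscreen above 29.09%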;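 note: counterscreen on off-target GPR119 to flag nonselective hits from the GPR151 activator screen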
Active calls of the source: *.

Results for COc1ccc(C2CC(=O)C3=C(C2)Nc2ccccc2N(C(=O)c2cccc(Cl)c2)C3c2cccs2)cc1 (centres undefined) ?
TEAD-YAP block: 5.4; FBW7 act: -0.2; MITF inh: 3.5; GPR151 ag: 0.7

Results for Cc1cccc(OCC(=O)Nc2ccc3c(c2)CCCN3C(=O)c2cccs2)c1 ?
TEAD-YAP block: 2.6; FBW7 act: 0.0; MITF inh: 8.9; GPR151 ag: -0.4

What do the screens show for `CCCCCOC(=O)C1=C(C)NC2=C(C(=O)CCC2)C1c1cc(Br)c(O)c(OCC)c1` (centres undefined)?
TEAD-YAP block: 1.5; FBW7 act: 0.2; MITF inh: 8.8; GPR151 ag: 5.5*; GPR151 confirm: -1.3; GPR119 counter: -3.4

What do the screens show for `COc1ccc(-c2nnc(SCC(=O)c3cc(C)n(CC4CCCO4)c3C)o2)cc1` (centres undefined)?
TEAD-YAP block: -7.2; FBW7 act: -0.1; MITF inh: 2.5; GPR151 ag: 4.9*; GPR151 confirm: 1.2; GPR119 counter: 5.8

How did Cc1ccc2onc(CNC(=O)Nc3ccccn3)c2c1 do in these assays?
TEAD-YAP block: -34.4; FBW7 act: -0.1; MITF inh: 2.4; GPR151 ag: -2.4

How did CCN1/C(=C\C=C(/C)C=O)Sc2ccccc21 do in these assays?
TEAD-YAP block: 10.9; FBW7 act: -0.4; MITF inh: 8.5; GPR151 ag: 3.2

What do the screens show for `COC(=O)c1sccc1NC(=O)c1ccccc1C`?
TEAD-YAP block: -16.3; FBW7 act: -0.1; MITF inh: -1.3; GPR151 ag: -0.3

What do the screens show for `Cc1cc(C)n(C(=O)COc2ccccc2[N+](=O)[O-])n1`?
TEAD-YAP block: 3.6; FBW7 act: -0.1; MITF inh: -16.3; GPR151 ag: 5.4*; GPR151 confirm: -0.3; GPR119 counter: -1.7

Results for Cc1ccc(-n2c3c(cc(C(=O)NCC4CCCO4)c2=O)C(=O)CC(C)(C)C3)cc1 (centres undefined) ?
TEAD-YAP block: 7.5; FBW7 act: -0.2; MITF inh: -3.0; GPR151 ag: 10.6*; GPR151 confirm: 0.5; GPR119 counter: -2.8

What do the screens show for `Cc1noc(C)c1-c1nc(N)c2ncn(Cc3ccc(C(F)(F)F)cc3)c2n1`?
TEAD-YAP block: -14.8; FBW7 act: 0.2; MITF inh: 12.1; GPR151 ag: 5.8*; GPR151 confirm: -1.2; GPR119 counter: -9.3

What do the screens show for `CCc1cc(=O)oc2cc(OC(=O)c3ccco3)ccc12`?
TEAD-YAP block: 7.9; FBW7 act: -0.1; MITF inh: -7.0; GPR151 ag: 6.8*; GPR151 confirm: -0.1; GPR119 counter: -2.6

How did O=C(O)CCNc1c(Cl)cc(Cl)cc1C(=O)O do in these assays?
TEAD-YAP block: -17.2; FBW7 act: 0.1; MITF inh: -4.0; GPR151 ag: 1.0

How did Cn1c(=O)c2c(ncn2CC(=O)N/N=C/c2ccc(C(F)(F)F)cc2)n(C)c1=O do in these assays?
TEAD-YAP block: 1.9; FBW7 act: 0.0; MITF inh: 12.2; GPR151 ag: 5.6*; GPR151 confirm: -0.4; GPR119 counter: 4.1

What do the screens show for `O=C(NC1(C(F)(F)F)NC(=O)N(c2ccc(F)cc2)C1=O)c1ccc(F)cc1` (centres undefined)?
TEAD-YAP block: 11.0; FBW7 act: 0.1; MITF inh: 5.2; GPR151 ag: 0.9

How did Cc1ccc(Cc2c(C)nc3nc(SCC(=O)Nc4cccc(Cl)c4)nn3c2C)cc1 do in these assays?
TEAD-YAP block: 8.7; FBW7 act: 0.2; MITF inh: 2.5; GPR151 ag: 4.5

What do the screens show for `O=C(NC(=O)c1ccc(Cl)cc1)NC1CCCC1`?
TEAD-YAP block: -15.8; FBW7 act: 0.6; MITF inh: 13.3; GPR151 ag: -0.7

Results for CC1CCc2c(sc(NC(=O)CN(C(=O)c3ccco3)C3CCCCC3)c2C(N)=O)C1 (centres undefined) ?
TEAD-YAP block: -23.4; FBW7 act: 0.2; MITF inh: -20.2; GPR151 ag: 0.0

What do the screens show for `COc1ccc(O)c(CN(C)CCN(C)C)c1`?
TEAD-YAP block: 10.5; FBW7 act: 0.6; MITF inh: 8.2; GPR151 ag: 7.2*; GPR151 confirm: -0.5; GPR119 counter: -8.9

What do the screens show for `CCOC(=O)c1cccc(NC(=O)n2ncc3cc(Cl)ccc32)c1`?
TEAD-YAP block: 84.6*; FBW7 act: -0.1; MITF inh: 1.5; GPR151 ag: 5.6*; GPR151 confirm: 0.4; GPR119 counter: -2.9

What do the screens show for `CC1=CC2=NC(=O)/C(=C\c3cc(C)n(-c4cccc(F)c4)c3C)C(=N)N2O1`?
TEAD-YAP block: 6.9; FBW7 act: 0.2; MITF inh: -1.9; GPR151 ag: -0.4

What do the screens show for `CC(C(=O)O)N1C(=O)/C(=C/C=C/c2ccccc2)SC1=S` (centres undefined)?
TEAD-YAP block: -6.7; FBW7 act: -0.1; MITF inh: 1.2; GPR151 ag: 7.4*; GPR151 confirm: 0.5; GPR119 counter: 16.7

What do the screens show for `COc1cccc(/C=N/NC(=O)C(C)Nc2ccc(C)cc2)c1O` (centres undefined)?
TEAD-YAP block: 17.1; FBW7 act: -0.2; MITF inh: 8.6; GPR151 ag: 11.8*; GPR151 confirm: 0.7; GPR119 counter: 1.1

Results for CC1=CC(C)(C)Nc2ccc(OC(=O)c3cccc(Cl)c3)cc21 ?
TEAD-YAP block: -25.4; FBW7 act: -0.3; MITF inh: 3.5; GPR151 ag: 0.4

How did CCC(=O)Nc1cccc(NC(=S)NC(=O)c2ccccc2OC)c1 do in these assays?
TEAD-YAP block: -49.6; FBW7 act: 0.1; MITF inh: 12.2; GPR151 ag: 8.8*; GPR151 confirm: -0.1; GPR119 counter: -8.9

What do the screens show for `Cc1ccc(Nc2ncnc3sc(C)cc23)c(C)c1`?
TEAD-YAP block: -17.2; FBW7 act: 0.0; MITF inh: 1.2; GPR151 ag: -1.5

How did S=C(NCCN1CCOCC1)Nc1cccc2ccccc12 do in these assays?
TEAD-YAP block: -2.7; FBW7 act: -0.2; MITF inh: 2.3; GPR151 ag: 5.3*; GPR151 confirm: -0.1; GPR119 counter: -10.3

What do the screens show for `CC(C)COc1ccc(C(=O)Nc2ccc(S(=O)(=O)Nc3nccs3)cc2)cc1`?
TEAD-YAP block: -3.4; FBW7 act: -0.1; MITF inh: -5.3; GPR151 ag: 0.4

What do the screens show for `Cc1ccc(NC(=O)COC(=O)c2ccc(NC(=O)CC#N)cc2)cc1F`?
TEAD-YAP block: -5.7; FBW7 act: 0.1; MITF inh: -14.3; GPR151 ag: 3.6

What do the screens show for `NS(=O)(=O)c1ccc(CCNC(=O)c2ccccc2Oc2ccccc2)cc1`?
TEAD-YAP block: -0.9; FBW7 act: -0.7; MITF inh: -7.7; GPR151 ag: 6.7*; GPR151 confirm: -0.7; GPR119 counter: -3.5

Bioassay records (PubChem BioAssay)
